Bioassay records from PubChem.
TWEAK Fn14 block: inhibitors of TWEAK-Fn14 interaction signaling; TWEAK-stimulated Fn14 reporter cells, luciferase luminescence, 8 h; inhibition, % at 10 µM; 360,000 compounds, 2% hits; AID 1159606; in the data active means inhibition above about 50%
TROY NFkB inh: TROY signaling inhibition; 360,000 compounds, 0.98% hits; inhibition, % at 10 µM; Q293 LMP1-TROYcd NF-kB luciferase reporter, 4 h; AID 1347056;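 active means compounds whose plate-normalised and pattern-corrected inhibition of the luciferase reporter signal at the single screening dose is 50% or more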
LMP1 NFkB inh: inhibitors of Epstein-Barr LMP1-induced NF-kappaB reporter; LMP1-induced NF-kappaB luciferase reporter cells, luminescence; AID 504558; inhibition, % at 12.5 µM; 350,000 compounds, 0.69% hits; in the data active means inhibition above about 41%; inconclusive means no clear call, values can overlap the other calls;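 further: 0% = neutral control wells and 100% = reference inhibitor control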
PAX8 reporter: inhibitors of PAX8 transcriptional activity in RMG-I cells; RMG-I TPO-luciferase reporter, SteadyGlo, 24 h; inhibition, % at 12.6 µM; 360,000 compounds, 1.2% hits; AID 652154;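 active means mean replicate inhibition at least 60% with every replicate also reaching 60%; inconclusive means only one of the two criteria is met; inactive means mean below 60% and not all replicates reaching 60%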;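 further: luciferase light reporting Pax8 driven TPO promoter activity; plate controls were median of neutral control wells for no effect and mitoxantrone controls for full effect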
LGR2 antag: inhibitors of bursicon-induced Drosophila LGR2 receptor cAMP signaling | HEK293 LGR2, CRE-luciferase, bursicon-stimulated, 4 h | inhibition, % at 9.99 µM | 380,000 compounds, 0.35% hits | AID 720647;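 active means drop in luminescence signal, shown as inhibition above about 50% in the replicate tests, limit read from the data, passing the limit was not always enough; inconclusive means probably only some replicates passing the limit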;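 further: agonist challenge used bursicon conditioned medium at about half maximal strength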
EWS-Fli inh: EWS/Fli transcriptional activity inhibition; A673 NR0B1-luciferase reporter, viability-normalised; inhibition, % at 12.6 µM; 350,000 compounds, 0.67% hits; AID 651661;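 active means mean inhibition of at least 50% after viability correction, with every replicate also passing that limit; inconclusive means mean reaches 50% but only one of two replicates passes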;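 further: firefly luciferase signal divided by Alamar Blue viability fluorescence both relative to DMSO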
Active calls of the source: *; ? = inconclusive; nt = not tested or not shown. Only some compounds are listed: those with a hit (about 3.1% of all), similar ones and a draw of the others.

SMILES	TWEAK Fn14 block	TROY NFkB inh	LMP1 NFkB inh	PAX8 reporter	LGR2 antag	EWS-Fli inh
O=C(c1sc2cc([N+](=O)[O-])ccc2c1Cl)N1CCOCC1	-1	-1	61*	3	10	2
N#C/C(=C\c1ccc([N+](=O)[O-])o1)c1nc2ccccc2[nH]1	nt	nt	nt	32	12	59*
COc1ccccc1-c1ccc2c(c1)[C@@H]1[C@@H](CCN1C(=O)C1CCCCC1)[C@@H](CO)N2	nt	nt	nt	105*	nt	29
CCN(CC)CCCNC(=S)N1CCN(c2nc(-c3ccc(F)cc3)cs2)CC1	-11	-7	2	34	11	61*
COc1ccc(NC(=O)/C(Cl)=C(/Cl)S(=O)Cc2ccc(Cl)cc2)cn1 (stereo not drawn)	101*	90*	78*	88*	101*	74*
N#C/C(=C\c1cccs1)C(=O)c1ccccc1Cl	nt	nt	nt	64*	-2	29
C[C@@H]1CN([C@@H](C)CO)C(=O)Cc2cc(NC(=O)Nc3ccc(C(F)(F)F)cc3)ccc2O[C@H]1CN(C)S(=O)(=O)c1ccc(F)cc1	nt	nt	nt	94*	11	0
CCNC(=O)CC1C(=O)N(CC)C(=S)N1NC(=O)c1cccnc1 (stereo not drawn)	-7	0	74*	-11	11	5
C[C@@H]1CN([C@H](C)CO)C(=O)c2cc(NC(=O)Nc3ccc(C(F)(F)F)cc3)ccc2O[C@@H](C)CCCCO[C@H]1CN(C)Cc1ccc2c(c1)OCO2	nt	nt	nt	108*	7	77*
Cc1ccc(NC(=S)NCC(C)CSc2ccc(Cl)cc2)cc1 (stereo not drawn)	2	11	-3	-6	21	-1
C[C@H]1CN([C@@H](C)CO)S(=O)(=O)c2ccc(C#Cc3ccccc3F)cc2O[C@@H]1CN(C)C(=O)Cc1ccccc1	nt	nt	nt	59	17	26
O=c1[nH]c2ccc(Cl)cc2c(-c2ccccc2)c1SC(=S)N1CCOCC1	31	20	4	nt	nt	nt
Cc1nn(C)cc1NC(=O)C[C@@H]1CC[C@@H]2[C@@H](COc3ccc(NC(=O)C4CCC4)cc3C(=O)N2C)O1	nt	nt	nt	-5	-15	-5
Cc1cc2ncn(-c3ncccc3[N+](=O)[O-])c2cc1C	-4	7	4	13	-14	58*
Cc1cc(C(=O)CSc2nc3ccccc3[nH]2)c(C)n1Cc1ccco1	92*	81*	-3	-89	-13	nt
COc1ccccc1NC(=O)N1CCCCN2[C@@H](CO)[C@@H](c3ccc(C#CC4CCCC4)cc3)[C@@H]2C1	nt	nt	nt	59	16	71*
COc1cccc(NC(=O)Nc2nc(-c3ccc(OC)c(OC)c3)cs2)c1	105*	70*	52*	104*	?	65*
COc1ccc(OCc2cccc(C(=O)NN)c2)cc1	-30	-55	62*	46	32	nt
COc1ccccc1C#Cc1cnc2c(c1)C(=O)N([C@@H](C)CO)C[C@@H](C)[C@H](CN(C)C(=O)CC1CC1)O2	nt	nt	nt	nt	-8	4
C[C@@H]1CN([C@@H](C)CO)S(=O)(=O)c2ccc(C#Cc3ccncc3)cc2O[C@@H]1CN(C)C(=O)C1CCCCC1	nt	nt	nt	76*	-1	32
O=C(Nc1ccc(F)cc1)N1CCCCN2[C@@H](CO)[C@H](c3ccc(C#Cc4ccccc4)cc3)[C@@H]2C1	nt	nt	nt	70*	11	60*
O=C1C(Cl)=C(N2CCOCC2)C(=O)N1c1ccccc1F	70*	6	9	6	-8	12
O=C1c2ccccc2C(Nc2ccc3c(c2)OCCO3)N1c1ccccn1 (stereo not drawn)	63*	46	18	-28	-8	6
COc1cccc(C#Cc2ccc([C@H]3[C@H]4CN(C(=O)c5ccccc5)CC(=O)N4[C@H]3CO)cc2)c1	nt	nt	nt	45	20	-3
Cc1cc(C(=O)CN2C(=O)C(=O)N(Cc3ccccc3)C2=O)c(C)n1-c1ccc2c(c1)OCCO2	51*	22	2	-15	?	1
SMILES	TWEAK Fn14 block	TROY NFkB inh	LMP1 NFkB inh	PAX8 reporter	LGR2 antag	EWS-Fli inh
Cc1nc(N/N=C/c2ccccn2)sc1C	nt	nt	nt	73*	102*	?
COc1ccc(NC(=O)N(C)C[C@@H]2OCc3cn(nn3)CCCC(=O)N([C@H](C)CO)C[C@@H]2C)cc1	nt	nt	nt	nt	1	-2
C[C@@H]1CN([C@H](C)CO)C(=O)c2cc(NC(=O)Cc3ccccc3)ccc2O[C@@H]1CN(C)C(=O)Nc1cccc2ccccc12	nt	nt	nt	45	6	13
Cc1ccc(S(=O)(=O)N[C@@H]2CC[C@H](CCNC(=O)C3CC3)O[C@H]2CO)cc1	nt	nt	nt	nt	1	2
CCOc1ccccc1N1CCN(C(=O)c2cc(S(=O)(=O)N3CCCCC3)ccc2C)CC1	8	6	-6	21	15	4
O=C(C[C@H]1C[C@H]2c3cc(NS(=O)(=O)c4ccc(F)cc4)ccc3O[C@H]2[C@H](CO)O1)NCc1ccc(Cl)cc1	nt	nt	nt	38	-26	15
CC(C)NC(=O)Nc1ccc2c(c1)C(=O)N([C@@H](C)CO)C[C@H](C)[C@H](CN(C)Cc1ccc3c(c1)OCO3)OCCCC[C@@H](C)O2	nt	nt	nt	3	-1	6
N#Cc1cc2nc(O)c(O)nc2cc1[N+](=O)[O-]	14	-13	0	-14	nt	-7
CCC(=O)N1[C@H](CN(CC)C(=O)c2ccc(F)cc2)[C@H](c2ccccc2)[C@@H]1CO	nt	nt	nt	-4	14	5
N#C[C@@H]1[C@@H](c2ccccc2)[C@H](CO)N1C(=O)Cc1ccccn1	nt	nt	nt	0	-17	6
CCCCCc1c2c(cc(O)c1C(=O)O)OC(=O)c1cc(C(=O)CCCC)c(OC)cc1O2	29	-11	4	nt	-16	-1
C[C@@H]1CN([C@H](C)CO)C(=O)Cc2cc(NS(=O)(=O)c3cccs3)ccc2O[C@@H]1CN(C)C	nt	nt	nt	-6	-12	-2
Cc1ccc(N=Cc2ccccc2O)cc1Cl	59*	7	-5	5	-2	-15
Cc1cc(/C=C2\Sc3ccccc3N2C)cc(C)[n+]1CC1CCCO1 (stereo not drawn)	17	5	19	78*	6	47
CCOC(=O)C1CCN(S(=O)(=O)Cc2ccccc2)C1=O (stereo not drawn)	0	22	43*	nt	9	nt
Cc1ccc(S(=O)(=O)N(C)C[C@H]2Oc3ccc(NC(=O)Cc4ccccc4)cc3CC(=O)N([C@H](C)CO)C[C@@H]2C)cc1	nt	nt	nt	12	1	21
COc1cccc(-c2ccc3c(c2)[C@@H]2[C@@H](CCN2C(=O)c2ccccc2F)[C@H](CO)N3C)c1	nt	nt	nt	72*	-15	-33
Cc1ccc(S(=O)(=O)N(C)C[C@@H]2OCCCC[C@H](C)Oc3ccc(NC(=O)Nc4ccc(C(F)(F)F)cc4)cc3C(=O)N([C@H](C)CO)C[C@H]2C)cc1	nt	nt	nt	61*	-7	10
CC(C)(C)/C(O)=C(/C#N)c1nc2ccccc2[nH]1	25	7	-1	nt	nt	nt
Cc1ccc2[nH]c3c(c2c1)CCCC3C(N)=O (stereo not drawn)	8	-66	-4	24	nt	7
CCC(=O)N(C)C[C@@H]1Oc2cc(C#CC3CCCCC3)ccc2S(=O)(=O)N([C@@H](C)CO)C[C@H]1C	nt	nt	nt	-1	3	1
